GluA2 TARP mod = GluA2-stargazin AMPA receptor complex modulation | 3.5% of 40,000 active | O88602+P19491 | HEK293 GluA2+stargazin, membrane potential dye (FDSS), glutamate EC50; hits were called plate by plate, in both directions | calls only at 30 µM;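 active = any of four per-well response measures lying three or more SD from its plate-wide compound average, in either direction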
GIRK2 act = GIRK2 channel activators by thallium flux; P48051; HEK293 GIRK2/NPY4 cells, thallium flux fluorescence; activation (% efficacy), % for hits at 37.5 µM; 34,000 tested, under 10 active; AID 1259324;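 active = primary screen hit, no activity in plain HEK293 cells, and in GIRK2-only cells above 5% efficacy rising with concentration; inactive = the rest, including fluorescent compounds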;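 note: efficacy is normalized control-subtracted fluorescence 15 s after thallium addition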
Target sequence (P48051 whole entry, looked up): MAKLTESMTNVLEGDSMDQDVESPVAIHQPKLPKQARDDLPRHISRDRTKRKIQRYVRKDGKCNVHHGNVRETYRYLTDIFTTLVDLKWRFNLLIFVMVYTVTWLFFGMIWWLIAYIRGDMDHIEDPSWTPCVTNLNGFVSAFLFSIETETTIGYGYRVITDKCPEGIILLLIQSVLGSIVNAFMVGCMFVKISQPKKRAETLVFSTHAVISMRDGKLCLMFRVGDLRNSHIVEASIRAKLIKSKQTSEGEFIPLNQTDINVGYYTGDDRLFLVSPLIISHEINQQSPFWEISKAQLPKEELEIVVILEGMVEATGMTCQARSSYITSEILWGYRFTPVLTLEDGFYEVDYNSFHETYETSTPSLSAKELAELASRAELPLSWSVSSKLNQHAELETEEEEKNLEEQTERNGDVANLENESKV
* = called active by the depositor; i = inactive; · = not tested or not shown; + = active, no number. The entries come from a sample that favours hits as a whole.

SMILES | GluA2 TARP mod | GIRK2 act
Cc1cccc(-n2nnc(C(=O)Nc3ccc(S(N)(=O)=O)cc3)c2C)c1 | i | i
CCc1ccc(-c2cc3c(=O)n(Cc4nc(-c5ccc(OC)cc5OC)no4)ccn3n2)cc1 | i | i
Cc1ccc([N+](=O)[O-])cc1NC(=O)c1ccc(C(C)(C)C)cc1 | + | i
CCCCCNC(=O)C(=O)NCc1ccccc1 | i | ·
Cn1c(=O)[nH]c(=O)c2c1nc(N1CCOCC1)n2CCCn1c(N2CCOCC2)nc2c1c(=O)[nH]c(=O)n2C | i | ·
O=C(COc1ccc2ccccc2c1)NCC(O)c1ccc(C(F)(F)F)cc1 (centres undefined) | · | i
CN1C=CC=C/C1=C(/C#N)c1nc(-c2ccccc2)cs1 | + | i
COc1ccc(C)c2sc(N(CCN3CCOCC3)C(=O)c3ccc(Cl)cc3)nc12 | i | ·
Cc1ccc(CC(=O)Nc2nnc(-c3ccccn3)o2)c(C)c1 | i | i
COc1ccc(-c2ccc(=O)n(CCNC(=O)c3ccc(S(=O)(=O)N4CCCCC4)cc3)n2)cc1 | + | ·
Cc1ccc(S(=O)(=O)c2nc(-c3ccccc3C)oc2N2CCC(C(N)=O)CC2)cc1 | i | i
CC(C(=O)Nc1nc2ccccc2s1)N1C(=O)c2ccccc2S1(=O)=O (centres undefined) | + | ·
CS(=O)(=O)N1CCC(CNC(=O)C2CCCCC2)CC1 | + | i
Cc1ccc([N+](=O)[O-])cc1NC(=O)C(=O)NCc1ccc(Cl)cc1 | i | ·
O=C(Oc1ccccc1OC(=O)N1CCOCC1)N1CCOCC1 | + | ·
NC(=O)CSc1nc(-c2ccccc2)c(NC(=O)c2ccccc2Cl)s1 | i | i
CCn1nnc2c(SCc3cccnc3)ncnc21 | i | i
Cn1nc(CNC(=O)CSC2CCCC2)c2ccccc2c1=O | i | i
COc1ccc(-n2nnc3c(N4CCN(C(=O)c5cccc6ccccc56)CC4)ncnc32)cc1 | + | ·
CC(=O)Nc1cccc(NC(=O)C(=O)NCCc2ccc(F)cc2)c1 | i | ·
CCOC(=O)N1CCc2nc(NC(=O)c3ccc([N+](=O)[O-])s3)sc2C1 | + | ·
Cc1c(C)n2c3c(=O)n(C)c(=O)n(C)c3nc2n1CCCN1CCOCC1 | + | i
COc1ccccc1NC(=O)CN1CCC(c2nnc(-c3ccco3)o2)CC1 | i | i
COC(=O)c1c(NC(=O)c2cc(C)oc2C)sc(C)c1C | i | ·
Cc1ccnc(NC(=O)c2ccc(=O)n(Cc3cccc([N+](=O)[O-])c3)c2)c1 | + | i
SMILES | GluA2 TARP mod | GIRK2 act
CSc1ccccc1NC(=O)C(=O)NCC1CCN(Cc2ccccc2)CC1 | i | i
COc1ccc(CN2C(=O)C3(OCCCO3)c3ccccc32)cc1OC | i | ·
COc1ccc(-c2nnc3ccc(OCCNC(=O)Nc4ccc(F)cc4)nn23)cc1 | + | i
Cc1ccc(-c2cc(C(=O)NC(C)C)c3c(C)nn(C4CCS(=O)(=O)C4)c3n2)cc1 (centres undefined) | i | i
Cc1cccc(NC2SC(=O)N(C(C)C)C2=O)c1 (centres undefined) | i | i
COc1ccc(NC(=O)CSc2ccc(NC(=O)c3ccco3)nn2)cc1OC | + | i
CSc1ccccc1NC(=O)C(=O)NCC1CCN(Cc2cc(C)oc2C)CC1 | + | i
Cc1nnc2ccc(N3CCN(S(=O)(=O)c4ccccc4C(F)(F)F)CC3)nn12 | i | i
O=C(CCCn1nc(-c2ccccc2)ccc1=O)Nc1ccc2c(c1)OCCO2 | · | i
Cc1cc(OCC(=O)NCCn2nc(-n3cccn3)ccc2=O)ccc1Cl | · | i
COC(=O)C1=C(CS(=O)(=O)c2ccc(OC)c(OC)c2)NC(=O)NC1c1ccc(O)cc1 (centres undefined) | i | ·
COc1ccc(/C(N)=N/OC(=O)c2cc(Cl)ccc2Cl)cc1 | i | ·
O=C(Cn1nc2c(c1NC(=O)CC1CCCCC1)CSC2)NCC1CCCO1 (centres undefined) | i | i
Cc1ccc(-c2nnc(NC(=O)c3ccc(S(=O)(=O)N4CCCCC4)cc3)o2)cc1C | i | i
CC(C)(C)C(=O)Nc1ccc(N2CCOCC2)cc1 | i | i
COCCNC(=O)C(=O)NCC(F)(F)F | i | i
Cc1csc(NC(=O)c2ccc(S(=O)(=O)Nc3ccc(OC(F)(F)F)cc3)o2)n1 | + | i
CCCOc1ccc(S(=O)(=O)N2CCC(c3cccs3)CC2)cc1 | i | i
CC(=O)Nc1ccc(Nc2ncnc3sc(C)c(C)c23)cc1 | i | ·
Cc1cccc(Cn2c(C3CC(=O)N(C(C)(C)C)C3)nc3ccccc32)c1 (centres undefined) | + | ·
Nc1c(C(=O)N2CCCC2)sc2nc(-c3ccco3)c3c(c12)CCCC3 | + | ·
COc1cccc(C(=O)Nc2ccc3nc(C)n(-c4ccc(C)cc4)c(=O)c3c2)c1 | i | ·
COc1ccc([N+](=O)[O-])cc1NC(=O)c1ccc(S(=O)(=O)N(C)C2CCCC2)cc1 | i | ·
COc1ccccc1NC(=O)c1ccc(=O)n(Cc2cccc([N+](=O)[O-])c2)c1 | i | i
CCSc1ccccc1C(=O)Nc1ccc(C)c(N2CCCCC2=O)c1 | i | i
SMILES | GluA2 TARP mod | GIRK2 act
CCc1ccc(NCc2cc3cc4c(cc3n(CC(=O)Nc3cc(C)ccc3C)c2=O)OCCO4)cc1 | i | i
COc1ccc(C2CC(c3ccco3)=NN2C(=S)Nc2ccccc2)cc1OC (centres undefined) | i | ·
CCN1CCc2c(sc(NC(=O)c3nc4ccccc4s3)c2-c2nc3ccccc3s2)C1 | i | ·
COC(=O)c1sccc1S(=O)(=O)Nc1cc(C)ccc1OC | i | ·
Cn1c(=O)c2cc(C(=O)Nc3cccc(S(N)(=O)=O)c3)sc2n(C)c1=O | + | i
COc1ccc(CCNC(=O)C(=O)Nc2ccc(NC(C)=O)cc2)cc1 | + | i
Cc1cc(C)n(-c2ccc(=O)n(CCNC(=O)c3cccs3)n2)n1 | · | i
O=C(NCc1cccnc1)C1CCN(c2ccc(-c3ccc(Cl)cc3)nn2)CC1 | i | i
Cn1nc(-c2cccc(NC(=O)Nc3ccccc3)c2)ccc1=O | i | i
CCOC(=O)CCC(=O)Nc1ccc(C)c(N2CCCCC2=O)c1 | i | i
Cc1ccc(NC(=O)C(=O)NCC(c2cccc3ccccc23)N2CCOCC2)cc1Cl (centres undefined) | i | ·
CCOc1cc(C)ccc1S(=O)(=O)N1CC(C)CC(C)C1 (centres undefined) | + | ·
Cc1cc(C(=O)NCCc2csc(-c3ccc(F)cc3)n2)c(C)o1 | i | i
Cc1cc(C)c2c(n1)nn1c(NCCN3CCOCC3)cc(C)nc21 | + | i
Cc1nc(Nc2cccc(F)c2)nc(N2CCOCC2)c1[N+](=O)[O-] | i | i
COCC(C)(O)CNC(=O)c1c(F)cccc1F (centres undefined) | + | i
O=S(=O)(c1ccc2c(c1)CCCC2)N1CCN(Cc2nnnn2-c2ccccc2)CC1 | i | i
C=CCCC(=O)NCC#CCN1CCc2ccccc2C1 | i | i
OCCOCCNc1cc(-c2ccccc2)nc2c(-c3ccccc3)cnn12 | i | i
Cc1cnc(NC(=O)C2CN(c3nc4ccccc4s3)C2)s1 | i | i

Compound activity (PubChem BioAssay)
